# Laboratory results from PubChem BioAssay (Tox21).
# A number with no mark means an inactive call. Inconclusive results are not listed. Where a call stands in place of a potency, no number is given. Calls of active or inactive are those of the source. Unless noted, calls follow the shape of the dose curve; as a rule, active = well fitted curve in the direction sought with a large enough effect in the repeat runs; inconclusive = weak or mixed curves; inactive = no such curve, though single readings can be large; an effect the other way counts as inactive or inconclusive.
# What was measured:
# [1] = qHTS assay for small molecules that induce genotoxicity in human embryonic kidney cells expressing luciferase-tagged ATAD5 (AID 651632); also: nearly all actives have a fitted effect of over 15% in size
# Procedure, shortened: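 Concentration-response screen for ATAD5 upregulation in HEK293T luciferase reporter cells; 16 hr treatment at 37C, then luminescence after 30 min with Amplite at room temperature.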
# [2] = qHTS assay for small molecule agonists of the p53 signaling pathway - cell viability (AID 651633; calls by dose curve; also: nearly all actives have a fitted effect of over 30% in size; also: potency is read from the fitted curve at half-maximal effect)
# Procedure, shortened: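 Viability counter-read: CellTiter-Glo luminescence (30 min, room temperature) in the same p53RE-bla plates. These plates had been exposed to compounds for 16 h at 37 C.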
# [3] = qHTS assay for small molecule disruptors of the mitochondrial membrane potential - cell viability (AID 720634; calls by dose curve;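 also: human HepG2 liver cancer cells; series mostly up to about 83 µM; nearly all actives have a fitted effect of over 20% in size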)
# Procedure, shortened: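 In this qHTS format, HepG2 cells plated overnight were pinned with compound, incubated 1 hr, and assayed for ATP luminescence with CellTiter-Glo after m-MPI dye addition.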
# [4] = qHTS assay to test for compound auto fluorescence at 590 nm (red) in HepG2 cells (AID 720674)
# Procedure, shortened: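 1 hr compound incubation on HepG2 cells, 37 C, 5% CO2; plate read ex 540 nm / em 590 nm; intensities reported as Rose Bengal sodium equivalents.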
# [5] = qHTS assay to test for compound auto fluorescence at 535 nm (green) in HepG2 cells (AID 720675)
# [6] = qHTS assay to test for compound auto fluorescence at 590 nm (red) in HEK293 cells (AID 720679)
# Procedure, shortened: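 HEK293 cells (2,000/well, medium with 10% dialyzed FBS) attached for 4-5 hr at 37C, received 23 nL compound and were incubated overnight at 37C, 5% CO2. Red fluorescence was then read at 540/590nm Ex/Em, referenced to Rose Bengal sodium.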
# [7] = qHTS assay to test for compound auto fluorescence at 460 nm (blue) in HEK293 cell free culture (AID 720681)
# Procedure, shortened: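 Blue fluorescence (Ex 405/Em 460 nm, triamterene-equivalent) was read immediately after pin transfer of compound or DMSO into medium (DMEM, 10% FBS) without cells.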
# [8] = qHTS assay to test for compound auto fluorescence at 535 nm (green) in HEK293 cell free culture (AID 720682)
# Procedure, shortened: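 No cells present: wells hold DMEM supplemented with 10% FBS, into which compound or vehicle is pinned. Green emission is then recorded (485 nm excitation, 535 nm emission) and scaled to fluorescein.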
# [9] = qHTS assay to test for compound auto fluorescence at 590 nm (red) in HEK293 cell free culture (AID 720683)
# Procedure, shortened: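 Red-channel autofluorescence of compounds in culture medium (DMEM, 10% FBS), no cells, measured at 540/590 nm. Rose Bengal sodium is the reference fluorophore for equivalence.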
# [10] = qHTS assay to test for compound auto fluorescence at 590 nm (red) in HepG2 cell free culture (AID 720684)
# Procedure, shortened: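 No cells present: MEM + 10% FBS only. Compound pinned in, red label read (540/590 nm). Activity = fluorescence equivalent to Rose Bengal sodium.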
# [11] = qHTS assay to test for compound auto fluorescence at 460 nm (blue) in HepG2 cell free culture (AID 720685)
# Procedure, shortened: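 Cell-free plates of MEM plus 10% FBS received 23 nL compound or DMSO vehicle; blue-channel (405/460 nm) intensity scored against triamterene as reference fluorophore.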
# [12] = qHTS assay to test for compound auto fluorescence at 535 nm (green) in HepG2 cell free culture (AID 720686)
# [13] = qHTS assay to test for compound auto fluorescence at 460 nm (blue) in HepG2 cells (AID 720687)
# Procedure, shortened: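 Blue-channel autofluorescence (Ex/Em 405/460 nm, triamterene-equivalent) was measured after 1 hr compound exposure at 37 C, 5% CO2. Cells were HepG2, plated overnight at 37 C in MEM plus 10% FBS.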
# [14] = molecular target: Glucocorticoid receptor (Homo sapiens) (UniProt P04150); assay: qHTS assay to identify small molecule antagonists of the glucocorticoid receptor (GR) signaling pathway (AID 720692; active = well fitted inhibition curve with a large enough effect in the signal ratio in the repeat runs, not every such curve was filed as active; the % refers to the signal ratio; also: potency is read from the fitted curve at half-maximal effect)
# Procedure, shortened: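 Tox21 10K library screened in concentration-response for blockade of dexamethasone (5 nM final)-induced GRE-bla reporter activity in HeLa cells; 18 h treatment, fluorescence read.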
# [15] = qHTS assay for small molecules that induce genotoxicity in human embryonic kidney cells expressing luciferase-tagged ATAD5 - cell viability (AID 651634; calls by dose curve; also: nearly all actives have a fitted effect of over 25% in size)
# Procedure, shortened: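 15.5 hr compound or vehicle exposure of HEK293T cells expressing luciferase-tagged ATAD5 at 37C; live-cell protease activity is read by fluorescence after 30 min of CellTiter-Fluor.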
# [16] = qHTS assay to test for compound auto fluorescence at 460 nm (blue) in HEK293 cells (AID 720678)
# Procedure, shortened: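 HEK293 cells (2,000 per well, medium with 10% dialyzed FBS) attached for 4-5 hr at 37C, then received compound and stood overnight at 37C, 5% CO2. Blue fluorescence was read at Ex/Em 405/460 nm and expressed relative to triamterene.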
# [17] = qHTS assay to test for compound auto fluorescence at 535 nm (green) in HEK293 cells (AID 720680)
# [18] = molecular target: Glucocorticoid receptor (Homo sapiens) (UniProt P04150); assay: qHTS assay to identify small molecule agonists of the glucocorticoid receptor (GR) signaling pathway (AID 720691; active = well fitted activation curve with a large enough effect in the signal ratio in the repeat runs, not every such curve was filed as active; the % refers to the signal ratio)
# Procedure, shortened: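 Measures GR pathway activation through a GRE-beta-lactamase reporter stably integrated in HeLa cells, with 18 h compound treatment at 37 C and fluorescence detection using a FRET substrate.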
# [19] = qHTS assay for small molecule disruptors of the mitochondrial membrane potential (AID 720635); also: potency is read from the fitted curve at half-maximal effect
# Procedure, shortened: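 Mitochondrial membrane potential tracked with Mito-MPS dye, red aggregates (ex 540/em 590 nm) against green monomers (ex 490/em 535 nm). Compound treatment 1 hr at 37C, dye 30 min in HepG2.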
# Glucocorticoid receptor (Homo sapiens), sequence (P04150 whole entry, looked up): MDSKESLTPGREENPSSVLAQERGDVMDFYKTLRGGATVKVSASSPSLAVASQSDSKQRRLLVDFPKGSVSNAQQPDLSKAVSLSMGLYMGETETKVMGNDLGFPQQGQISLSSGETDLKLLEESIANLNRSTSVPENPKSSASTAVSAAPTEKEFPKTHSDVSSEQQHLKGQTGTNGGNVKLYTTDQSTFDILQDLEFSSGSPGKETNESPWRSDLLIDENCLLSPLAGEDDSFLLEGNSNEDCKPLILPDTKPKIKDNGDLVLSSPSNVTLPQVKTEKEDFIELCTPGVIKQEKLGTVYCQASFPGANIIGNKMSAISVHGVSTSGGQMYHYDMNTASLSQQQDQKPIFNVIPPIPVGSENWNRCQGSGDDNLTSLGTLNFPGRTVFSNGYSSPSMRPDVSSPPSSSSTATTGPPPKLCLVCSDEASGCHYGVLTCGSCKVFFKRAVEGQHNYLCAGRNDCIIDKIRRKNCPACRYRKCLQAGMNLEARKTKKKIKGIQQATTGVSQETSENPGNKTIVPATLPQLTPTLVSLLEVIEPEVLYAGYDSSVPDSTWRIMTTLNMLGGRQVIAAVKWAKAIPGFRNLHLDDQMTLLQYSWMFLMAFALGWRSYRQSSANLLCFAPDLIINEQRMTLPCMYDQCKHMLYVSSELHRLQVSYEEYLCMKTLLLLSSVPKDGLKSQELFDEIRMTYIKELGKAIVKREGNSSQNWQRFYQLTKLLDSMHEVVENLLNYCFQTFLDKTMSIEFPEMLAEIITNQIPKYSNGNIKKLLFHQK
smiles,measurement,setting,value
CCOc1cccc(-n2cc(C(=O)N3CCN(c4cc(C(=O)O)c5ccccc5c4)CC3)nc2-c2ccc(C)cc2)c1,Potency,[1],inactive
same,Potency,[2],20.7 µM (active)
same,Potency,[3],inactive
same,outcome,[4],inactive
same,outcome,[5],inactive
same,outcome,[6],inactive
same,Potency,[7],inactive
same,outcome,[8],inactive
same,outcome,[9],inactive
same,outcome,[10],inactive
same,Potency,[11],inactive
same,outcome,[12],inactive
same,Potency,[13],inactive
same,Potency,[14],14.8 µM (active)
CCCCC(CC)COP(=O)(O)O (stereo unspecified),Potency,[1],inactive
same,Potency,[15],inactive
same,outcome,[4],inactive
same,outcome,[5],inactive
same,Potency,[16],inactive
same,outcome,[6],inactive
same,outcome,[17],inactive
same,Potency,[7],inactive
same,outcome,[8],inactive
same,outcome,[9],inactive
same,outcome,[10],inactive
same,Potency,[11],inactive
same,Potency,[13],inactive
same,Potency,[18],inactive
same,Potency,[14],49.8 µM (active)
C[C@@H]1CN(CCCn2c3ccccc3c3ccccc32)C[C@H](C)N1,Potency,[1],inactive
same,Potency,[3],inactive
same,outcome,[4],inactive
same,outcome,[5],inactive
same,Potency,[16],inactive
same,outcome,[6],inactive
same,outcome,[17],inactive
same,Potency,[7],inactive
same,outcome,[8],inactive
same,outcome,[9],inactive
same,outcome,[10],inactive
same,Potency,[11],inactive
same,outcome,[12],inactive
same,Potency,[13],inactive
Cc1cc(O)ccc1O,Potency,[15],inactive
same,Potency,[3],inactive
same,Potency,[19],inactive
same,outcome,[4],inactive
same,outcome,[5],inactive
same,outcome,[6],inactive
same,outcome,[17],inactive
same,Potency,[7],inactive
same,outcome,[8],inactive
same,outcome,[9],inactive
same,outcome,[10],inactive
same,Potency,[11],inactive
same,outcome,[12],inactive
same,Potency,[13],inactive
O=C(CCCN1CC=C(n2c(=O)[nH]c3ccccc32)CC1)c1ccc(F)cc1,Potency,[1],inactive
same,Potency,[15],inactive
same,Potency,[3],inactive
same,Potency,[19],inactive
same,outcome,[4],inactive
same,outcome,[5],inactive
same,outcome,[6],inactive
same,outcome,[17],inactive
same,Potency,[7],inactive
same,outcome,[8],inactive
same,outcome,[9],inactive
same,outcome,[10],inactive
same,Potency,[11],inactive
same,outcome,[12],inactive
same,Potency,[13],inactive
same,Potency,[18],inactive
same,Potency,[14],inactive
COC(=O)C1=C(C)NC(C)=C(C(=O)O[C@@H]2CCCN(Cc3ccccc3)C2)[C@@H]1c1cccc([N+](=O)[O-])c1,Potency,[1],inactive
same,Potency,[2],inactive
same,Potency,[19],13.3 µM (active)
same,outcome,[4],inactive
same,outcome,[5],inactive
same,Potency,[16],inactive
same,outcome,[6],inactive
same,outcome,[17],inactive
same,Potency,[7],inactive
same,outcome,[8],inactive
same,outcome,[9],inactive
same,outcome,[10],inactive
same,Potency,[11],inactive
same,outcome,[12],inactive
same,Potency,[13],inactive
same,Potency,[14],10.7 µM (active)
O=C1C(=O)c2ccccc2C(O)=C1C1CCC(c2ccc(Cl)cc2)CC1 (stereo unspecified),Potency,[1],inactive
same,Potency,[15],inactive
same,Potency,[3],inactive
same,"fluorescence, relative to Rose Bengal",[4],-0.463% [at 18.6 µM]
same,"fluorescence, % of fluorescein control",[5],-0.0011% [at 18.6 µM]
same,"fluorescence, % of triamterene",[16],0.0437% [at 18.6 µM]
same,"fluorescence, % of fluorescent control",[6],0.421% [at 18.6 µM]
same,"fluorescence, % of fluorescent control",[7],-0.0599% [at 18.6 µM]
same,activity change,[8],-0.0167% [at 18.6 µM]
same,"fluorescence, % of fluorescent control",[9],0.0147% [at 18.6 µM]
same,"fluorescence, % of Rose Bengal",[10],0.0009% [at 18.6 µM]
same,"fluorescence, % of fluorescent control",[11],0.0263% [at 18.6 µM]
same,"fluorescence, % of fluorescein control",[12],0.136% [at 18.6 µM]
same,"fluorescence, % of fluorescent control",[13],0.0025% [at 18.6 µM]
O=C1Cc2ccccc2N1c1c(Cl)cccc1Cl,Potency,[1],inactive
same,Potency,[15],inactive
same,outcome,[4],inactive
same,outcome,[5],inactive
same,Potency,[16],inactive
same,outcome,[6],inactive
same,outcome,[17],inactive
same,outcome,[8],inactive
same,outcome,[9],inactive
same,Potency,[11],inactive
same,outcome,[12],inactive
same,Potency,[13],inactive
